HT1080 IDH1KD tx – HT-1080 IDH1 knockdown cell toxicity (counter line). HT-1080 IDH1 knockdown viability, ATP luminescence, 48 h. Potency, µM (highest dose often 46.1 µM), for the others: at the highest dose activity, negative = toxicity, most hits filed as cytotoxic. 360,000 compounds, 2% hits;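 also: potency is read from the fitted curve at half-maximal effect; 0% = DMSO wells and -100% = cell-free medium wells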
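% activity derives from luminescence (CellTiter-Glo), normalised to DMSO and no-cell wells. HT-1080-IDH1KD cells, 750/well, had 48 h compound exposure at 37 °C.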
TDP1 cell CPT – DT40-hTDP1 cell growth loss with CPT | Potency, µM (top dose mostly 46.2 µM), without a hit: at the highest dose activity change, negative = growth inhibition, usual class: inhibitors | AID 686979 | chicken DT40 Tdp1-/-;hTDP1 cells + 20 nM CPT, ATP luminescence, 48 h | 420,000 compounds, 12% hits; also: potency is read from the fitted curve at half-maximal effect; nearly all actives have a fitted effect of over 55% in size
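Chicken DT40 Tdp1-/- cells complemented with human TDP1, 400 cells/well, exposed to compounds plus 20 nM camptothecin for at least 48 h at 37 C; viability read as ATP content by CellTiter-Glo luminescence.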
IL1B secr inh – inhibitors of inflammasome signaling (IL-1 beta secretion). THP-1 LPS/ATP IL-1B secretion, AlphaLISA, 16 h; active compounds read low. 360,000 compounds, 4.7% hits. activity change, % at 57.5 µM; in the data active = activity change below about -50%; inconclusive = mostly about -30% to -49%
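Secreted IL-1B measured by AlphaLISA bead assay after 16 h compound exposure of THP-1 cells; compounds (final up to 57.5 uM) added 1 h before LPS (250 ng/mL) and ATP (1.25 mM) stimulation; lower signal means less secretion.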
ELG1 DNA repair – ELG1-dependent DNA repair inhibition | HEK293T ELG1-luciferase reporter, luminescence, 16 h; DNA damage induced by 5-fluorouridine | Potency, µM (doses to about 46.1 µM), inactives show at the top dose activity change, negative = inhibition, actives largely listed as inhibitors | 330,000 compounds, 2.3% hits | AID 504467; also: potency is read from the fitted curve at half-maximal effect; nearly all actives have a fitted effect of over 55% in size
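5-Fluorouridine DNA damage + compound/DMSO, 2,000 cells/well, 16 h, 37 °C/5% CO2. ONE-Glo, 30 min RT, luminescence. Readout = decrease in reporter signal.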
HT1080-NT tox – kills 2HG-producing HT-1080-NT fibrosarcoma cells; HT-1080-NT fibrosarcoma viability, CellTiter-Glo ATP luminescence, 48 h; Potency, µM (doses to about 46.1 µM), inactives show top-dose activity, negative = less viability, actives largely listed as cytotoxic; 360,000 compounds, 1.6% hits;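 also: NT is the 2HG producing partner of a matched IDH1 knockdown line; potency is read from the fitted curve at half-maximal effect; 0% = DMSO-treated cells and -100% = media-only wells without cells; nearly all actives have a fitted effect of over 55% in size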
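750 cells/well, RPMI + 5% FBS; 2 h settle, compound pin-transfer, 48 h at 37 degrees C. CellTiter-Glo 10 min RT, luminescence. Normalized to DMSO and media-only wells.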
DT40 TDP1 no CPT – qHTS for Inhibitors of human tyrosyl-DNA phosphodiesterase 1 (TDP1): qHTS in cells in absence of CPT; DT40 Tdp1-/- hTDP1 cells, no CPT, ATP luminescence, 48 h; Potency, µM (doses to about 46.2 µM), for the others: at the top dose activity change, negative = growth inhibition, most hits filed as inhibitors; 420,000 compounds, 15% hits; AID 686978, 2013; also: potency is read from the fitted curve at half-maximal effect; nearly all actives have a fitted effect of over 55% in size
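No-CPT arm: Tdp1-/-;hTDP1 DT40 cells (400/well) plus compounds, incubated ≥48 hr at 37 °C. Readout CellTiter-Glo luminescence.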
Numbers without * were called inactive; ? = inconclusive; . = no result shown; [ ] = remark or other dose. The list is not random: actives were taken first. Their share in the collection is about 19%. Unless noted, calls follow the shape of the dose curve; as a rule, active = well fitted curve in the direction sought with a large enough effect; inconclusive = small, poorly fitted or top-dose-only effect, or another doubt; inactive = no such curve, though single readings can be large; an effect the other way counts as inactive or inconclusive. Unless noted, % is scaled to controls: 0 for no effect and ±100 for the full control effect.

SMILES | HT1080 IDH1KD tx | TDP1 cell CPT | IL1B secr inh | ELG1 DNA repair | HT1080-NT tox | DT40 TDP1 no CPT
c1ccc(-c2csc3ncnc(-n4cnc5ccccc54)c23)cc1 | -18% | ? | -11 | -18% | -16% | ?
COc1ccc(CCNc2ncnc3c2c(C)c(C)n3CCO)cc1OC | 1% | 21µM* | -1 | 23µM* | 6% | 8.2µM*
Cn1c(O)c(N=NC(=N)N)c2ccccc21 | 0% | -1% | -4 | 3% | -2% | 2%
CCCN1CNc2c(c(=O)[nH]c(=S)n2CCc2ccsc2)C1 | 20% | -19% | . | . | 15% | ?
COc1ccc(-c2oc3ncnc(NCCCN4CCOCC4)c3c2-c2ccc(OC)cc2)cc1 | ? | ? | ? | 16µM* | ? | 18µM*
O=C(COC(=O)c1ccc(O)cc1O)Nc1nnc(-c2ccccc2)o1 | 3% | -6% | 12 | 4% | 4% | 5%
CCN(CC)c1ccc(NS(=O)(=O)c2ccc(-c3cnc(C4CC4)o3)cc2)c(C)c1 | . | 12µM* | . | . | . | 16µM*
Cc1ccccc1OCC(=O)Nc1ccc2nc(SCC(=O)N3CCCC3)sc2c1 | . | 16µM* | . | . | . | 15µM*
O=C(CCc1cn(Cc2ccccc2Cl)c2ccccc12)NC1CCCCC1 | . | ? | . | . | . | 16µM*
O=S(=O)(Nc1cccc(-c2cn3ccsc3n2)c1)c1ccc(F)cc1 | -11% | ? | -18 | -19% | -7% | ?
O=C(Nc1cccc(NC(=O)c2ccc([N+](=O)[O-])o2)c1)c1ccco1 | 10µM* | 5.8µM* | -90* | 12µM* | 18µM* | 5.2µM*
COc1ccc2sc(-c3ccc(SC)cc3)c(C#CCO)c2c1 | ? | 18µM* | 7 | ? | ? | ?
CCOc1ccc(-c2nnn(CC(=O)c3ccc4c(c3)OCCO4)n2)cc1 | -11% | ? | 4 | ? | 1% | 16µM*
Cc1ccc(/C=N\NC(=O)CNC(=O)C23CC4CC(CC(C4)C2)C3)o1 | 8% | -1% | -17 | 10% | 2% | -9%
Cc1ccc(C(=O)NC(=S)Nc2ccc(N3CCOCC3)cc2)cc1C | 1% | ? | 0 | 10µM* | 1% | 15µM*
CCOc1ccc(/C=C2\SC(=S)N(CCC(=O)N(CCO)c3ccccc3)C2=O)cc1 | ? | ? | -81* | -18% | ? | ?
CCOC(=O)c1ccc(N2C(=O)c3[nH]nc(-c4ccc(OCC)cc4)c3C2c2ccc(OC)cc2OC)cc1 (centres undefined) | . | 21µM* | . | . | . | 18µM*
Cc1cc(-n2c(C)cc(C(=O)COc3cccnc3[N+](=O)[O-])c2C)no1 | -8% | 12µM* | 12 | -2% | 0% | 15µM*
O=C(NCCc1c[nH]c2ccccc12)C(=O)NCC1OCCN1S(=O)(=O)c1ccccc1 (centres undefined) | -1% | ? | 1 | -16% | 1% | ?
CCOC(=O)C1=C(C)N=C2SC(C(=O)OC)=CC(=O)N2C1c1cccc(OC)c1 (centres undefined) | -2% | ? | 0 | -13% | -4% | ?
C[C@@H](C(=O)NCc1ccccn1)[C@H]1C[C@]1(C)[C@H](NC(=O)OCc1ccccc1)c1ccccc1 | 1% | 23µM* | -24 | ? | -9% | 16µM*
NS(=O)(=O)c1ccc(NCC2COc3ccccc3O2)c([N+](=O)[O-])c1 (centres undefined) | -9% | ? | -2 | 11% | 0% | ?
CCc1nc2ccc(C(=O)Nc3cccc(OCC(=O)N(C)C)c3)cn2c1N(CC)CCOC | ? | 16µM* | -20 | . | 28% | 16µM*
O=c1[nH]c(COc2ccc(Cl)cc2Br)nc2ccccc12 | -5% | 23µM* | 15 | ? | -4% | ?
O=S(=O)(NCC1CCCO1)c1ccc(S(=O)(=O)N(Cc2ccc(F)cc2)Cc2ccccn2)cc1 (centres undefined) | 1% | -26% | -12 | -10% | -1% | ?
SMILES | HT1080 IDH1KD tx | TDP1 cell CPT | IL1B secr inh | ELG1 DNA repair | HT1080-NT tox | DT40 TDP1 no CPT
O=C(CN1C(=O)S/C(=C\c2ccc(O)cc2)C1=O)c1ccccc1 | ? | ? | -77* | 17% | ? | ?
CC(=O)Oc1cc(C(F)(F)F)ccc1C(=O)O | . | -2%[21.1 µM] | . | . | . | -28%[21.1 µM]
CCCCNC(=O)CCn1c(=O)c2ccccc2n(Cc2ccccc2C#N)c1=O | . | -4% | . | . | . | -24%
C[C@@H]1ON(C)[C@H]2C[C@H]3c4[nH]c5ccc(-c6ccc7c(c6)OCO7)cc5c4CCN3C(=O)[C@@H]12 | ? | 13µM* | 0 | . | ? | 9.2µM*
O=C(COCc1cc(-c2ccc(F)cc2)on1)Nc1cc(F)ccc1F | . | -28% | . | . | . | -30%
Fc1ccc(Nc2nc(-c3cccc(Cl)c3)c3c(n2)-c2ccccc2OC3)cc1 | . | -11% | . | . | . | ?
COc1ccc(C2c3ccc(O)cc3Oc3ncn4nc(-c5ccccn5)nc4c32)cc1OC (centres undefined) | -12% | 23µM* | 34 | 21µM* | -4% | 18µM*
Cc1cccc(-c2nnc3n2N=C(c2ccccc2Br)CS3)c1 | -29% | 21µM* | -3 | -25% | -26% | 21µM*
CCOc1ccc(C(C)=O)cc1CSc1nnc(-c2cccs2)n1CC1CCCO1 (centres undefined) | 2% | ? | ? | -10% | 4% | 18µM*
COc1ccccc1NC1=C(NC(C)=O)C(=O)c2ccccc2C1=O | ? | 18µM* | 14 | -14% | ? | ?
COc1ccc(NC(=O)c2c(-c3ccccc3)c(-c3ccccc3)nn(C)c2=O)c(OC)c1 | . | 16µM* | . | . | . | ?
CCOc1ccc(C(=O)NCC(=O)Nc2ccc3c(c2)OCO3)cc1OCC | -7% | -1% | -12 | 19% | -12% | 5%
O=C(O)c1ccc(Oc2ccc([N+](=O)[O-])cc2)c([N+](=O)[O-])c1 | -10% | 0% | -13 | . | 2% | -16%

Screens as filed in PubChem BioAssay.
